# Screening data from PubChem.
# Sampled rows, rich in hits. Any-hit rate of the full collection: about 11%.
# HCV inh = inhibitors of hepatitis C virus infection | Huh7.5.1 HCVcc-Cre infection, luciferase reporter, 44 h | Potency, µM (series often up to 41.8 µM), for the others: at the highest dose activity change, negative = inhibition, most hits filed as inhibitors | 340,000 compounds, 3.4% hits | AID 651820; further: on the % scale 0 is the no-effect control and ±100 the full control effect
#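 Infectious HCVcc-Cre (~0.5 moi) was added to cells just after compound, with cells seeded 4 h earlier at 1,000 per well. Luciferase activity after 44 h culture reported infection; substrate was incubated 15 min at room temperature before reading.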
# NS1 function inh = influenza NS1 inhibition; 270,000 compounds, 0.4% hits; Potency, µM (top dose mostly 46.1 µM), inactives show at the highest dose activity, positive = more growth; calls by dose curve; further: actives are rising curves; nearly all actives have a fitted effect of over 50% in size
#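 Growth recovery, yeast-based: influenza A NS1 expressed in S. cerevisiae causes slow growth, and suppressors are detected by OD600. The parent strain without NS1 is used as positive control.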
# Pf growth 96h = inhibits malaria parasite growth, 96 h. P. falciparum luciferase reporter growth, 96 h. Potency, µM (doses to about 28.7 µM), for the others: top-dose activity change, negative = inhibition, hits mostly inhibitors. 320,000 compounds, 6.9% hits. AID 504834; further: on the % scale 0 is the no-effect control and ±100 the full control effect
#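 P. falciparum expressing integrated firefly luciferase grown in erythrocytes (2% hematocrit, 0.05% parasitemia final) with compounds for 96 hours at 37 C, 5% CO2. Growth inhibition read as loss of luminescence after adding luciferase detection reagent.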
# Vaccinia Venus = vaccinia inhibition (Venus reporter) | 330,000 compounds, 0.46% hits | Vaccinia virus Venus reporter expression, fluorescence | Potency, µM (top dose mostly 36.5 µM), inactives show top-dose activity change, negative = inhibition, usual class: inhibitors; calls by dose curve; tested in A549 cells; further: on the % scale 0 is the no-effect control and ±100 the full control effect; nearly all actives have a fitted effect of over 30% in size
# Vaccinia mCherry = vaccinia inhibition (mCherry reporter); 310,000 compounds, 0.63% hits; Vaccinia virus mCherry reporter infection, fluorescence; AID 720579; Potency, µM (top dose mostly 36.5 µM), for inactives: top-dose activity change, negative = inhibition, actives largely listed as inhibitors; calls by dose curve; tested in A549 cells; further: on the % scale 0 is the no-effect control and ±100 the full control effect; nearly all actives have a fitted effect of over 35% in size
# Pf growth 48h = P. falciparum growth inhibition at 48 hours (one generation). P. falciparum luciferase growth in erythrocytes, 48 h. Potency, µM (titrated, usually from 28.7 µM), for the others: at the highest dose activity change, negative = inhibition, most hits filed as inhibitors. 310,000 compounds, 5.9% hits. AID 504832; further: on the % scale 0 is the no-effect control and ±100 the full control effect
#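 Read-out is firefly luciferase luminescence from an integrated reporter in P. falciparum, so falling signal marks reduced parasite growth. Infected erythrocytes were at 2% hematocrit and 0.1% parasitemia (final) in Albumax-supplemented RPMI 1640.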
# The depositor's hits bear a star; i = inactive; ? = inconclusive; . = no result shown; [ ] = remark or other dose. Unless noted, the call rests on the fitted dose curve; in most records, active means well fitted inhibition curve with a large enough effect; inconclusive means small, poorly fitted or top-dose-only effect, or another doubt; inactive means no such curve, though single readings can be large or run the other way. Potency means the concentration at half of the fitted maximal effect.
SMILES,HCV inh,NS1 function inh,Pf growth 96h,Vaccinia Venus,Vaccinia mCherry,Pf growth 48h
COc1ccc(NC(=O)C(=O)NCC(c2ccco2)N2CCc3ccccc3C2)cc1OC (configuration not stated),?,.,?,?,-15%,12µM*
O=C(NCCC1=CCCCC1)c1ccc(F)c(S(=O)(=O)N2CCOCC2)c1,-18%,-6%,9.3µM*,-6%,-16%[1.46 µM],?
Cc1cc(C)c2cc(CN(Cc3ccco3)C(=O)NCc3ccccc3)c(=O)[nH]c2c1,?,?,15µM*,?,-17%,0%
CCOC(=O)Cn1ccc(NC(=O)COc2ccc(F)cc2F)n1,12%,-2%,36%,3%,i,17%
COC(=O)CCC(=O)OC1(C)C(=O)C=C2C=C(C3CC3)N(CCCCO)C=C2C1=O (configuration not stated),21%,1%,7.4µM*,-5%,i,?
CCNc1nc(NCC)nc(N(C)/N=C/c2ccco2)n1,-16%,-5%,1.5µM*,.,.,?
CC1(C)S[C@@H]2[C@H](NC(=O)COc3ccccc3)C(=O)N2C1C(=O)OCc1cc2ccccc2n1S(=O)(=O)c1ccccc1 (some centres not stated),.,20%,13µM*,.,.,-16%
COc1ccc(OCc2nc(N)nc(Nc3ccccc3OC)n2)cc1,14µM*,-14%,8%,1%,-2%,1%
Oc1ccc(C[C@H]2CNCCN2CCc2cc(C(F)(F)F)cc(C(F)(F)F)c2)cc1,?,.,?,-28%,-13%,9.3µM*
CSc1ccccc1NC(=O)CCn1c(=O)oc2ccccc21,1%,3%,7%,.,.,0%
O=C(Nc1ccc(Cl)c(Cl)c1)Nc1ccc(Br)cc1F,?,-42%,4.7µM*,?,?,?
COc1ccc(CNc2nc(SCC(=O)NCc3ccco3)nc3ccccc23)cc1,?,0%,-17%,-21%,?,9.3µM*
Cc1cccc(NC(=S)NC2CC3CCCC(C2)N3Cc2ccccc2)c1C (configuration not stated),?,-2%,1%,.,.,5.9µM*
CC(=O)Nc1ccc(S(=O)(=O)NCCc2csc(-c3cccnc3)n2)cc1,4%,8%,8.3µM*,.,.,-9%
O=C(Nc1cc(S(=O)(=O)N2CCOCC2)ccc1N1CCCCC1)c1cc(-c2ccccn2)nc2ccccc12,-2%,.,?,-3%,3%,-27%
CN1CCN(c2nc(C#N)cc(-c3ccccc3)n2)CC1,10µM*,10%,-7%,-24%,.,?
COc1ccc2cc(C(=O)NCc3ccco3)c(=Nc3ccc(C(=O)O)cc3)oc2c1,?,-6%,?,.,.,10µM*
COc1ccc(/C=N/NC(=O)CC(=O)N/N=C/c2ccc(OC)cc2)cc1,-8%,.,39%,-24%,i,?
COC(=O)c1c(NC(=O)c2ccccc2)sc(C(=O)c2ccccc2)c1C,?,14%,9.3µM*,-2%,.,?
O=C(N/N=C/c1cc(Cl)cc(Cl)c1O)c1ccncc1,?,-72%,2.3µM*,.,.,13µM*
CN(C)C1=NCCN1CCc1ccccc1,6%,.,66%,-19%,-7%,10%
Cc1ccc([N+](=O)[O-])cc1N/C=C/C(=O)c1ccco1,6.3µM*,-2%,64%,-20%,-28%,32%
COc1ccc(CCNC(=O)C2CC2)cc1,7%,.,.,-10%,i,.
CCOc1ccc(Br)cc1S(=O)(=O)NC1CCCC1,?,.,8.3µM*,-5%,-18%,?
COc1ccc(CN2CCNC(=O)C2CC(=O)NC2CCCCCCC2)cc1OC (configuration not stated),4%,17%,-8%,-2%,-14%,12µM*
SMILES,HCV inh,NS1 function inh,Pf growth 96h,Vaccinia Venus,Vaccinia mCherry,Pf growth 48h
CCN(C(=O)CCc1nc(-c2ccc(OC)cc2)no1)c1cc(OC)ccc1OC,11µM*,-78%,?,?,.,?
COc1ccc(CN(CC2CCC(C(=O)O)CC2)C(=S)Nc2cccc(C)c2)cc1 (configuration not stated),14%,.,-30%[1.15 µM],-1%,-16%,-35%
CC(=O)OC1CC(OC(C)=O)[C@]2(C)C(CC(OC(C)=O)[C@]3(C)C2CC[C@@]2(C)C(c4ccoc4)C[C@H]4O[C@]432)C1(C)C (some centres not stated),.,.,.,-19%,-23%,.
CC1CCc2nc(NC(=O)c3cc(C(C)(C)C)nn3C)sc2C1 (configuration not stated),-1%,-21%,8.3µM*,.,.,?
Cc1cc(Nc2ccc(Cl)cc2)nc(NCc2ccccc2)n1,?,-25%,0.52µM*,?,11µM*,0.93µM*
C(=C\c1ccccc1)/C=N/Nc1nc2ccccc2[nH]1,-2%,-11%,3.3µM*,.,.,?
COc1ccccc1NC(=O)COc1ccc(Br)cc1CNCCCN1CCOCC1,?,2%,2%,.,.,?
O=C(CCS(=O)(=O)c1ccc(Cl)cc1)OCC(=O)N1CCCCC1,30%,-3%,.,-9%,.,3%
C[C@H]1CN(c2ccc(Br)cc2)C(=O)[C@@H]1CC(=O)Nc1ccccc1,.,.,.,-17%,i,.
COCCN(C)Cc1cn(-c2ccc(F)cc2F)nc1-c1ccccc1C,-4%,-1%,40%,-12%,-20%,-71%
CC(=O)Nc1ccc(C2=NN(c3ccccc3)C(c3ccccc3)C2)cc1 (configuration not stated),-23%,3%,12µM*,-27%,?,9.3µM*
CC(=O)c1cccc(NC(=O)C2CC(=O)N(c3cccc(C)c3C)C2)c1 (configuration not stated),9%,-7%,21%,.,.,1.5µM*
CC(C)OCCCn1c(SCC(N)=O)nc2c(sc3ccccc32)c1=O,.,.,.,-8%,0%,.
OCC1CCCCN1CC(O)COC(c1ccc(F)cc1)c1ccc(F)cc1 (configuration not stated),?,-3%,?,.,.,9.3µM*
Nc1cc2ccncc2c2ccccc12,-25%,-31%,?,-25%,-8%,0.12µM*
CCOC(=O)N1CCN(C(=O)c2ccc3nc(N4CCC(C)CC4)sc3c2)CC1,-20%,-8%,163%,?,.,?
CCCCC(=O)Nc1nc(-c2ccc(S(=O)(=O)N3CCOCC3)cc2)cs1,?,-4%,?,-19%,-1%,?
CC(C)(C)C(=O)N1CCN(c2ccc(Cl)cc2[N+](=O)[O-])CC1,9%,-42%,36%,-9%,i,24%
COc1ccc(CNC(=O)Cn2nc3c(cc2=O)CCCC3)cc1,.,.,.,0%,-11%,.
CCC(Oc1ccccc1)C(=O)Nc1cc(Cl)ccc1-n1cncn1 (configuration not stated),-17%,.,12µM*,-19%,-4%,4.1µM*
COc1ccc(/C(N)=N/OC(=O)c2c(-c3ccccc3Cl)noc2C)cc1OC,13µM*,4%,-7%,?,-11%,?
CCOC(=O)[C@]12CCC=C1N(Cc1ccccc1)C(=O)[C@H](CC(=O)N1CCCCC1)C2,.,.,.,-2%,-6%,.
